For eleven compounds, Percent Effect results are on record in ChEMBL document CHEMBL3988442, “University of Dundee, Small-Polar-MMV Screening Library” (2021).

Common to all, as to parameters: scale not given: direction of the effect not stated beside the values
For experiment [1], the target named is Protein translocase subunit SecA (Escherichia coli (strain K12)) (UniProt P10408). The experiment in a line: Assay to Identify E. coli SecA ATPase Inhibitors. It is filed as functional. The following applies: 30 µM.
In experiment [2] the target is T1, Ubiquitin-activating enzyme e1, putative (Leishmania donovani (strain BPK282A1)) (UniProt E9BSI1).
T1 sequence (whole entry): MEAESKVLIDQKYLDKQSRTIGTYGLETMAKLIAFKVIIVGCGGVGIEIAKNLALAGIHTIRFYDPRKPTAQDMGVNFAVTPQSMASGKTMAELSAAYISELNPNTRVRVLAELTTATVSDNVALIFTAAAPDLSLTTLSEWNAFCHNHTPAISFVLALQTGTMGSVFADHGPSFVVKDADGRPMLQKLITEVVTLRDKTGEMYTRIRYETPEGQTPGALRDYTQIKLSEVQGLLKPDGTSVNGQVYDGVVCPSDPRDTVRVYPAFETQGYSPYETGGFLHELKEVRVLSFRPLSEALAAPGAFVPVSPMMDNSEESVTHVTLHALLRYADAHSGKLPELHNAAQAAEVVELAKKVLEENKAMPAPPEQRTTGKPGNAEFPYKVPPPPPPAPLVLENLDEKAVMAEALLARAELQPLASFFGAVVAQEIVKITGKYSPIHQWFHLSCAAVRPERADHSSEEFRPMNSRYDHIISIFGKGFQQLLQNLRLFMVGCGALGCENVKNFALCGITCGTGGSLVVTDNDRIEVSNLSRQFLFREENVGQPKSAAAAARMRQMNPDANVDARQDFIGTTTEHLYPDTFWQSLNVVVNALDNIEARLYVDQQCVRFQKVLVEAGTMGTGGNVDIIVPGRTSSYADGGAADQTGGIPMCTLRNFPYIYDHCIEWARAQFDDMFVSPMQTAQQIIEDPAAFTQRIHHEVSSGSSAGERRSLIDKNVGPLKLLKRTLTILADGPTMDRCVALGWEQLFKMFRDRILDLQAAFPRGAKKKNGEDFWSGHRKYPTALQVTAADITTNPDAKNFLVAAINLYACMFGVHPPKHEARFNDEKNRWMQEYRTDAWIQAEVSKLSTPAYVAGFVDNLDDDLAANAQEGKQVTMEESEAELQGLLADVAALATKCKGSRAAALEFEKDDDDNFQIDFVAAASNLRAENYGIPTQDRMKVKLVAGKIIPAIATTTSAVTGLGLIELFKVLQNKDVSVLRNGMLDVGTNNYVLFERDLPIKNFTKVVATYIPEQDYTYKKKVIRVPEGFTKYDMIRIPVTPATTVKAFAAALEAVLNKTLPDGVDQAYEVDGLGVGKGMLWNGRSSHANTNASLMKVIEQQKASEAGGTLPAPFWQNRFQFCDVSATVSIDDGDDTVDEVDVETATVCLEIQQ
The experiment in a line: Leishmania donovani Ubiquitin Activating Enzyme (LdE1). The format is functional. The following applies: 30 µM.

Experiment [3] deals with AMP-activated protein kinase, AMPK (Homo sapiens) (UniProt P54646+O43741+P54619+Q9UGJ0+Q9Y478+Q13131+Q9UGI9). The experiment in a line: AMP-dependent Kinase enzyme assay. An in vitro enzyme assay that detects ADP turnover that is directly proportional to AMPK activity. This uses naive AMPK that is activated during the assay with MK-8722. The format is functional. The following applies: 30 µM.

The target in experiment [4] is Sialic acid-binding Ig-like lectin 9 (Homo sapiens) (UniProt Q9Y336). In words: Hs-Siglec9 ALPHAscreen SOP 20170721. The following applies: 10 µM.
A further experiment has as its system Trypanosoma cruzi. In words: Trypanosoma cruzi phosphomannomutase and mannose-1-phosphate guanylyltransferase assay. It is filed as functional. The following applies: 10 µM.
Experiment [5] addresses T2, Arginase-2, mitochondrial (Homo sapiens) (UniProt P78540).
T2 sequence (whole entry): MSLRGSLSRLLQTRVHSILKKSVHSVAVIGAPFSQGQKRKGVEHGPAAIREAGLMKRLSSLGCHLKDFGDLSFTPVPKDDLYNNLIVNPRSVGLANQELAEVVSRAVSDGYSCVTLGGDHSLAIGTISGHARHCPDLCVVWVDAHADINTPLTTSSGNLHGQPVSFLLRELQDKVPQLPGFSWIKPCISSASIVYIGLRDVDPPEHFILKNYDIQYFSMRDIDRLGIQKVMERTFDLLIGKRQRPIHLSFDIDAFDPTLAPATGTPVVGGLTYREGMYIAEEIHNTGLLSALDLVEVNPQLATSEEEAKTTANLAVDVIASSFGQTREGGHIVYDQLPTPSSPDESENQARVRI
The experiment in a line: in vitro enzyme assay to detect the production of urea directly proportional to the activity of Arginase II. Also: in the data most compounds retested in dose-response had high values. The format is functional. The following applies: 33.3 µM.

For experiment [6], the target named is T3, Proteasome subunit beta (Trypanosoma cruzi) (UniProt O96673).
T3 sequence (whole entry): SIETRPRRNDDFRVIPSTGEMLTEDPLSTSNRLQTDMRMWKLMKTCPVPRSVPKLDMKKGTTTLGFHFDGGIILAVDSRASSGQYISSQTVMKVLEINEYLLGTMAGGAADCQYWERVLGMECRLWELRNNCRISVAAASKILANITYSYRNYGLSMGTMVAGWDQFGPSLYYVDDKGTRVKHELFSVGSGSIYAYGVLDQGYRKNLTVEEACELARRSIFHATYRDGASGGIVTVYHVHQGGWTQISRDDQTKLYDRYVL
In words: Trypanosoma cruzi proteasome chymotrypsin-like activity (TcProtChymo) assay. Also: in the data most compounds retested in dose-response had high values. It is filed as functional. The following applies: 9.37 µM.

For the next experiment, the species on record is Homo sapiens. The experiment in a line: To identify inhibition of the IFN signalling (Jak-Stat) pathway via expression of an eGFP reporter gene under the control of an IFN-stimulated response element (ISRE) containing MxA promoter. The format is functional. The following applies: 30 µM.
Experiment [7] concerns the target T4, Tyrosyl-tRNA synthetase, putative (Trypanosoma cruzi (strain CL Brener)) (UniProt Q4DSP6).
T4 sequence (whole entry): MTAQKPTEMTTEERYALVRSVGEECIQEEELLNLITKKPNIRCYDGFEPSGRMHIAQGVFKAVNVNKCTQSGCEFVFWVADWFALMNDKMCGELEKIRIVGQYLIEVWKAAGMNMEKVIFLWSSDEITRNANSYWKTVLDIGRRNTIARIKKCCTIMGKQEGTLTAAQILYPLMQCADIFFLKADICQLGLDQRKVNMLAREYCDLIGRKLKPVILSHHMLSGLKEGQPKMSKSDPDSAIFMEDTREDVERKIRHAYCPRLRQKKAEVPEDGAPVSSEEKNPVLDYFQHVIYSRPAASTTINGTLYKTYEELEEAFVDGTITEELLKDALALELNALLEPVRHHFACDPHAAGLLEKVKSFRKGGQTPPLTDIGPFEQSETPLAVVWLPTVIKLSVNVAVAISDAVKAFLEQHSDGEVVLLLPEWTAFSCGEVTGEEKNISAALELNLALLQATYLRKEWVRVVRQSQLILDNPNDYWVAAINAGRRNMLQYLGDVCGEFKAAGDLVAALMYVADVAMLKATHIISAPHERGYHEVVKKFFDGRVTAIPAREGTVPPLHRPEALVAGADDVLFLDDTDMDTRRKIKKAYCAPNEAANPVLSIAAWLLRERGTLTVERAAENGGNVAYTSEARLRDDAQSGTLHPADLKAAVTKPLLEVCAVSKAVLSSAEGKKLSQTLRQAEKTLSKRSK
The experiment in a line: Trypanosoma cruzi tyrosyl tRNA synthetase (TcYRS) _High Tyrosine SOP. Also: in the data most compounds retested in dose-response had high values. The format is functional. The following applies: 30 µM.

For experiment [8], the target named is T4, Tyrosyl-tRNA synthetase, putative (Trypanosoma cruzi (strain CL Brener)). In words: Trypanosoma cruzi tyrosyl tRNA synthetase (TcYRS) SOP. The following applies: 30 µM. It is filed as functional.
Experiment [9] concerns the target Chromo domain-containing protein 1 (Saccharomyces cerevisiae (strain ATCC 204508 / S288c) (Baker's yeast)) (UniProt P32657). The experiment in a line: ScCHD-1 Enzyme Inhibition Assay. Also: in the data most compounds retested in dose-response had high values. It is filed as functional. The following applies: 30 µM.

For some of these results: Results with a measured potency or affinity are listed apart.

Chromo domain-containing protein 1 (Saccharomyces cerevisiae (strain ATCC 204508 / S288c) (Baker's yeast)), sequence (P32657 whole entry, the tested form may be a part): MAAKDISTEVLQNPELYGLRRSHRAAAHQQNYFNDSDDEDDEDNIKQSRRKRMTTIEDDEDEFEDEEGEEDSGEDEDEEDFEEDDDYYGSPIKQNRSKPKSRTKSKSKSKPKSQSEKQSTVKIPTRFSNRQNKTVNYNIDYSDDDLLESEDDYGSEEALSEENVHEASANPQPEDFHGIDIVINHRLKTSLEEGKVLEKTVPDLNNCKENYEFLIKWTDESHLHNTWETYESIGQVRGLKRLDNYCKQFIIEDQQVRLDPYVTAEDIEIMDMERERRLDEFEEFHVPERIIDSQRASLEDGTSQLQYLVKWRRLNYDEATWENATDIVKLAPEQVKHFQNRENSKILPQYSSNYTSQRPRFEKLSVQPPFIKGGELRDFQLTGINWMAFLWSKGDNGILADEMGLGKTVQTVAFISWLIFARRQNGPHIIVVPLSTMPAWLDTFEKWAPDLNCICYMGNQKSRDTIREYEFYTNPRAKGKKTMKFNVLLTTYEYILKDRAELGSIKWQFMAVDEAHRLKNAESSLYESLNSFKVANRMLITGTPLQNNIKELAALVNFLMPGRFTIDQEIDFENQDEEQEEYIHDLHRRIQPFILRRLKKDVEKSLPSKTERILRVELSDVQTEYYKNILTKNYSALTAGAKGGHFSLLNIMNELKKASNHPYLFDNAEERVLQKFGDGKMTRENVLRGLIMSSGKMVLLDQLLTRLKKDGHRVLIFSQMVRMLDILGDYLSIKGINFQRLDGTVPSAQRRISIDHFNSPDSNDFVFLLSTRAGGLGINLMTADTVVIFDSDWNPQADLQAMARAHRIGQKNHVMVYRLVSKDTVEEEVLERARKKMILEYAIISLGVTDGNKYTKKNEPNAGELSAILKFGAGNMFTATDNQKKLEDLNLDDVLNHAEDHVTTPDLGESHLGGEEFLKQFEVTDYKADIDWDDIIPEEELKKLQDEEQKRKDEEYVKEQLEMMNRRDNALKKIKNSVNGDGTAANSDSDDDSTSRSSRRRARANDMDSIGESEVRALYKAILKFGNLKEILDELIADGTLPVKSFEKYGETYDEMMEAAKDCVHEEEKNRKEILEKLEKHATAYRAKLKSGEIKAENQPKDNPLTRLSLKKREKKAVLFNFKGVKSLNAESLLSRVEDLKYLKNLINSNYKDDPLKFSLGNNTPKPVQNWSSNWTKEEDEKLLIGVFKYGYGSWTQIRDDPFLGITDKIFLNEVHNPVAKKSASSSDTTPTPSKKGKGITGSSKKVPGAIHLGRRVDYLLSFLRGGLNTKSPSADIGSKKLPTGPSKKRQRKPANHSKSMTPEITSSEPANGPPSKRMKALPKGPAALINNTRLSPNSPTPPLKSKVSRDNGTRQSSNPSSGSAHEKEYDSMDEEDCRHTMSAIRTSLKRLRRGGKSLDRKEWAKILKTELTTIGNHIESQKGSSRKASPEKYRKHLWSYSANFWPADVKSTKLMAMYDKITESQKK
Protein translocase subunit SecA (Escherichia coli (strain K12)), sequence (P10408 whole entry): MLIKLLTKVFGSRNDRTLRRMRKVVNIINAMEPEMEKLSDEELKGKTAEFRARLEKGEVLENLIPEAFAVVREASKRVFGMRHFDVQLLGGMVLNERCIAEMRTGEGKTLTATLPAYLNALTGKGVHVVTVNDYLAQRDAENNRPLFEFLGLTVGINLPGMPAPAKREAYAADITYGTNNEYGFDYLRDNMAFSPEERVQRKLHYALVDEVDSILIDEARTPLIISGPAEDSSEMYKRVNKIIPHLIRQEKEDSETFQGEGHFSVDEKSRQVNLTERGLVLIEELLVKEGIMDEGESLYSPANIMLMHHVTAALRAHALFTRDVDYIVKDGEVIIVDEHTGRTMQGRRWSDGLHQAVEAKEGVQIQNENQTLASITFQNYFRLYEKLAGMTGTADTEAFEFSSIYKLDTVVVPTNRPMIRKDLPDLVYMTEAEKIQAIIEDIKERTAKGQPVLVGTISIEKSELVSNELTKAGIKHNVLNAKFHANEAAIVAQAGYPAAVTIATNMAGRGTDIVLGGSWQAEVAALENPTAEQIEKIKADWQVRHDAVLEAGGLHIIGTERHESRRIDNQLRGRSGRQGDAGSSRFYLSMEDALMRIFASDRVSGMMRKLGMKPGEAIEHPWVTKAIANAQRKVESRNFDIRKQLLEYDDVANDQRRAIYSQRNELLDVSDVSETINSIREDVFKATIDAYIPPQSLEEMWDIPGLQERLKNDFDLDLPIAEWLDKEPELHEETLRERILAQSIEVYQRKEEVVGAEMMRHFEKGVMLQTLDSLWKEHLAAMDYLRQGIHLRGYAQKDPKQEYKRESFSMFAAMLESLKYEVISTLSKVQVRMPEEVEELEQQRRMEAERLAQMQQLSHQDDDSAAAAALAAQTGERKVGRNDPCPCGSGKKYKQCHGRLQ
Sialic acid-binding Ig-like lectin 9 (Homo sapiens), sequence (Q9Y336 whole entry): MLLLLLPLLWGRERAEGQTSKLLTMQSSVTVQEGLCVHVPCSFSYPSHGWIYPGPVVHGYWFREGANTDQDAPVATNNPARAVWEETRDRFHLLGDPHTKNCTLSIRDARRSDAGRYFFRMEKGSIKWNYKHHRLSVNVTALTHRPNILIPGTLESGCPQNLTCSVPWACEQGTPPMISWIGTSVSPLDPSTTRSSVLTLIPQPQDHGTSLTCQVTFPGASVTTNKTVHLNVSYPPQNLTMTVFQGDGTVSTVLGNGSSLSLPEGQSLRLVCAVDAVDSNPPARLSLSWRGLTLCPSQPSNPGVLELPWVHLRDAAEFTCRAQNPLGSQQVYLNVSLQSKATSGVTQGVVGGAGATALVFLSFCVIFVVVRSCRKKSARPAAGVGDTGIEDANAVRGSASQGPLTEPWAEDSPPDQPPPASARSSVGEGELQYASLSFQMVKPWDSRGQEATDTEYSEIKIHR

For the compound `Cc1nccn1-c1cc(CNC(=O)C(C)(C)C)ccn1`, the Percent Effect is -0.152% in experiment [1]; 11% in experiment [2]; 4.7% in experiment [3]; 6.88% in experiment [4]; 0.588% in the experiment on Trypanosoma cruzi; 34.1% in experiment [5]. The Percent Effect was 18.1% in [6]; -3.27% in the experiment filed under Homo sapiens; 2.15% in [7]; 17.5% in [8]; -6.75% in [9].

Regarding `COc1ncccc1C(=O)Nc1nc2c(s1)CN(S(=O)(=O)C1CC1)CC2`, the Percent Effect in experiment [1] is -8.71%; in [2] it was 0%; in [3], 25.5%; in experiment [4], -2.45%; in the experiment with Trypanosoma cruzi, -4.9%; in experiment [5], 1.82%. In addition, the Percent Effect was 29.8% in [6]; 21.4% in the experiment filed under Homo sapiens; 3.23% in experiment [7]; 5% in [8]; 102% in experiment [9].

Regarding `CCOC1CCCN(C(=O)c2cnc3c(cnn3C3CCCC3)c2)C1` (stereo unspecified), the Percent Effect in [1] was -4.83%; in experiment [2], 0%; in experiment [3], 2.09%; in [4], 0.582%; with Trypanosoma cruzi, -2.93%; in [5], -2.66%. Besides, the Percent Effect in [6] is -2.38%; in the experiment filed under Homo sapiens it was 24.1%; in experiment [7], 1.48%; in experiment [8], -8.86%; in experiment [9], -4.24%.

For `Cc1nc(CN2C(=O)C[C@H]3[C@H]2CCN3C2CCOCC2)cs1`, the Percent Effect is -2.26% in experiment [1]; 11% in experiment [2]; -0.758% in experiment [3]; 4.06% in [4]; 0.595% in the experiment on Trypanosoma cruzi; -2% in experiment [5]. Further, the Percent Effect was 8.3% in experiment [6]; -4.37% in the experiment listed under Homo sapiens; 3.12% in [7]; 11.1% in [8]; -3.21% in [9].

Turning to `O=C1CC(N(C(=O)c2ccc3c(c2)CCC3)C2CC2)C(=O)N1` (stereo unspecified), the Percent Effect is -3.91% in experiment [1]; 7.59% in experiment [2]; -5.04% in experiment [3]; -3.45% in experiment [4]; -8.21% in the experiment with Trypanosoma cruzi; 4.18% in experiment [5]. The Percent Effect in [6] was 5.98%; in the experiment filed under Homo sapiens, 25.8%; in [7] it was -0.493%; in [8] it was 1.27%; in [9] it was -6.63%.

Take `COCC1CN(C(=O)c2ccnnc2)Cc2c1cnn2C` (stereo unspecified): the Percent Effect was -3.58% in [1]; -5.33% in experiment [2]; 7.75% in experiment [3]; -1.95% in experiment [4]; 4.33% in the experiment on Trypanosoma cruzi; -3.5% in experiment [5]. Besides, the Percent Effect in experiment [6] was 9.6%; in the experiment filed under Homo sapiens it was 9.47%; in [7] it was 4.25%; in experiment [8] it was 1.28%; in [9] it was -4.09%.

Take `Cc1cnn(CCC(=O)N2CCCC(c3cc(C(N)=O)[nH]n3)C2)c1` (stereo unspecified): the Percent Effect is -1.91% in experiment [1]; 5.41% in experiment [2]; -10.4% in experiment [3]; 10.5% in experiment [4]; 1.79% in the experiment on Trypanosoma cruzi; -2.4% in [5]. Besides, the Percent Effect in experiment [6] was -0.901%; in the experiment listed under Homo sapiens, 4.5%; in experiment [7], 1.48%; in experiment [8], 11.1%; in experiment [9] it was -7.36%.

As for `Cc1cc2n(n1)CC(CNCc1cnn(-c3ccccc3)c1)CN2` (stereo unspecified), the Percent Effect is 2.28% in experiment [1]; 5.26% in experiment [2]; -10.4% in [3]; 1.3% in experiment [4]; 2.26% in the experiment with Trypanosoma cruzi; 4.21% in experiment [5]. Also, the Percent Effect in experiment [6] was 13.9%; in the experiment filed under Homo sapiens, 15.7%; in experiment [7] it was 12.2%; in experiment [8], 12.2%; in experiment [9], -7.16%.

Turning to `COCCOc1ccc(NC(=O)N(C)Cc2ccsc2)cn1`, the Percent Effect in experiment [1] was 1.05%; in experiment [2] it was 17.7%; in experiment [3], -9.72%; in experiment [4] it was -8.23%; in the experiment with Trypanosoma cruzi, -9.35%; in experiment [5] it was 2.28%. In addition, the Percent Effect in [6] was 7.94%; in the experiment filed under Homo sapiens, 12.9%; in experiment [7], 2.46%; in experiment [8] it was 13.9%; in experiment [9], -6.06%.

Take `O=C(NCCc1ccncc1)C1CCN(Cc2ccco2)CC1`: the Percent Effect was -7.38% in experiment [1]; -2.67% in experiment [2]; -2.38% in experiment [3]; -3.22% in experiment [4]; -6.52% in the experiment on Trypanosoma cruzi; -2.6% in experiment [5]. Besides, the Percent Effect in [6] was 12.7%; in the experiment listed under Homo sapiens it was 25.9%; in experiment [7] it was -1.64%; in [8], 1.24%; in experiment [9], -7.8%.

With `CC(C)CN1CCCC2(CCN(C(=O)c3cnccn3)C2)C1` (stereo unspecified), the Percent Effect in experiment [1] was 2.12%; in [2], -2.6%; in [3], -0.541%; in experiment [4], 2.48%; in the experiment with Trypanosoma cruzi it was -4.24%; in experiment [5], -3.23%. The Percent Effect was 3.13% in experiment [6]; 0.321% in the experiment listed under Homo sapiens; 3.17% in experiment [7]; -3.85% in experiment [8]; -5.96% in experiment [9].
